# Source: PubChem BioAssay AID2665 (Vanderbilt High Throughput Screening Facility, 2010)
# Active and inactive are the calls of the source. The rule behind the calls is not given here.
# Target: Muscarinic acetylcholine receptor M1 (Rattus norvegicus) (UniProt P08482)
# Assay: potentiation of ACh response at hM5 and rM1 – CHO cells, calcium, ACh EC10, single 30 µM, SAR follow-up (AID 2665);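 note: 100% = response to a maximal acetylcholine concentration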
# Conditions: rat M1 potentiation, CHO calcium; at 30 µM; stronger effect = higher value
row,SMILES,% ACh max response [%]
1,O=C1C(=O)N(Cc2ccc(-c3ccc(Cl)cc3)cc2)c2ccccc21,45.1
2,O=C1C(=O)N(Cc2ccccc2C(F)(F)F)c2ccccc21,37.9
3,O=C1C(=O)N(Cc2ccc(-c3ccc(Cl)nc3)cc2)c2ccccc21,37.1
4,COc1ccc(CN2C(=O)C(=O)c3cc(F)ccc32)cc1,41.1
5,O=C1C(=O)N(Cc2ccc(F)cc2F)c2ccc(OC(F)(F)F)cc21,25.9
6,Cc1cccc2c1N(Cc1ccccc1F)C(=O)C2=O,24.9
7,Cc1ccc2c(c1)C(=O)C(=O)N2Cc1ccc(Br)cc1F,22.3
8,O=C1C(=O)N(Cc2c(F)cccc2F)c2c(F)cccc21,33.1
9,O=C1C(=O)N(Cc2ccccc2F)c2c(Cl)cccc21,50.4
10,O=C1C(=O)N(Cc2ccc(Br)cc2F)c2ccc(Cl)cc21,29.9
11,O=C1C(=O)N(Cc2ccc(Br)cc2)c2c(Cl)ccc(Cl)c21,12.1
12,COc1cccc(CN2C(=O)C(=O)c3cc(F)ccc32)c1,32.3
13,O=C1C(=O)N(Cc2ccccc2C(F)(F)F)c2ccc(OC(F)(F)F)cc21,22.6
14,O=C1C(=O)N(Cc2ccccc2Cl)c2ccc(F)cc21,41.4
15,COc1cccc(CN2C(=O)C(=O)c3cc(Cl)ccc32)c1,16.9
16,Cc1ccccc1CN1C(=O)C(=O)c2cccc(Cl)c21,32.8
17,O=C1C(=O)N(Cc2ccccc2Cl)c2c(Cl)ccc(Cl)c21,13.1
18,Cc1ccc2c(c1)C(=O)C(=O)N2Cc1ccc(Br)cc1,19
19,O=C1C(=O)N(Cc2ccc(OC(F)(F)F)cc2)c2ccc(F)cc21,59.8

row,SMILES,% ACh max response [%]
1,COc1cccc(CN2C(=O)C(=O)c3cc(OC(F)(F)F)ccc32)c1,28.6
2,O=C1C(=O)N(Cc2ccccc2C(F)(F)F)c2ccc(F)cc21,47.8
3,COc1ccc(CN2C(=O)C(=O)c3cc(C)ccc32)cc1,14.1
4,O=C1C(=O)N(Cc2ccc(F)cc2F)c2ccccc21,44.8
5,O=C1C(=O)N(Cc2ccccc2C(F)(F)F)c2c(F)cccc21,41.3
6,O=C1C(=O)N(Cc2ccc(Br)cc2)c2c(Cl)cccc21,29.9
7,O=C1C(=O)N(Cc2ccc(C(F)(F)F)cc2)c2c(F)cccc21,60.9
8,O=C1C(=O)N(Cc2ccc(Br)cc2F)c2ccc(OC(F)(F)F)cc21,11.6
9,COc1cccc(CN2C(=O)C(=O)c3ccccc32)c1,19.4
10,O=C1C(=O)N(Cc2ccc(Br)cc2F)c2ccc(F)cc21,70.5
11,COc1cccc(CN2C(=O)C(=O)c3cccc(Cl)c32)c1,46.9
12,Cc1ccc2c(c1)C(=O)C(=O)N2Cc1ccc(C(F)(F)F)cc1,22.9
13,Cc1ccccc1CN1C(=O)C(=O)c2cc(F)ccc21,37.7
14,O=C1C(=O)N(Cc2ccc(OC(F)(F)F)cc2)c2ccc(OC(F)(F)F)cc21,13.8
15,Cc1ccccc1CN1C(=O)C(=O)c2c(Cl)ccc(Cl)c21,13.7
16,O=C1C(=O)N(Cc2ccc(C(F)(F)F)cc2)c2c(Cl)cccc21,67
17,COc1ccccc1-c1ccc(CN2C(=O)C(=O)c3ccccc32)cc1,47.6
18,COc1ccc(CCN2C(=O)C(=O)c3ccccc32)cc1,38.6

# Target: Muscarinic acetylcholine receptor M5 (Homo sapiens) (UniProt P08912)
# Assay: as above
# Conditions: CHO hM5 calcium flux, ACh EC10 potentiation; at 30 µM; stronger effect = higher value
# Sequence of Muscarinic acetylcholine receptor M5 (Homo sapiens) (P08912 whole entry, looked up): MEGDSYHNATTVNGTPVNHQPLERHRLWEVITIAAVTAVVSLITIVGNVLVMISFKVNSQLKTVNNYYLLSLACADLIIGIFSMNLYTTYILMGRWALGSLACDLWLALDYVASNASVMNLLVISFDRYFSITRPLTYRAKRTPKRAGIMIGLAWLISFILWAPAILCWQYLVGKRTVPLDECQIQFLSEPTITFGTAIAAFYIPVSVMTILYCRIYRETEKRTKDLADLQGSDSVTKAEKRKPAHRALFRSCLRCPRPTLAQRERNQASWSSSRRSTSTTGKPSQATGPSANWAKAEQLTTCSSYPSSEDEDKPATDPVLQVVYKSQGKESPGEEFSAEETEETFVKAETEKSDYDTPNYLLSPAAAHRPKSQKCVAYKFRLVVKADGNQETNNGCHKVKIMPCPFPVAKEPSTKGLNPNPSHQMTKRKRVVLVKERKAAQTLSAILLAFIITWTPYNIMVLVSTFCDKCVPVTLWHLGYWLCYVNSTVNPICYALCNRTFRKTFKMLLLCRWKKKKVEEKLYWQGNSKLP
row,SMILES,% ACh max response
1,O=C1C(=O)N(Cc2ccc(-c3ccc(Cl)cc3)cc2)c2ccccc21,6.53% (active)
2,O=C1C(=O)N(Cc2ccccc2C(F)(F)F)c2ccccc21,40.2% (active)
3,O=C1C(=O)N(Cc2ccc(-c3ccc(Cl)nc3)cc2)c2ccccc21,47.8% (active)
4,COc1ccc(CN2C(=O)C(=O)c3cc(F)ccc32)cc1,38.3% (active)
5,O=C1C(=O)N(Cc2ccc(F)cc2F)c2ccc(OC(F)(F)F)cc21,61.9% (active)
6,Cc1cccc2c1N(Cc1ccccc1F)C(=O)C2=O,24.6% (inactive)
7,Cc1ccc2c(c1)C(=O)C(=O)N2Cc1ccc(Br)cc1F,27.8% (inactive)
8,O=C1C(=O)N(Cc2c(F)cccc2F)c2c(F)cccc21,25.1% (inactive)
9,O=C1C(=O)N(Cc2ccccc2F)c2c(Cl)cccc21,49.5% (active)
10,O=C1C(=O)N(Cc2ccc(Br)cc2F)c2ccc(Cl)cc21,30.4% (inactive)
11,O=C1C(=O)N(Cc2ccc(Br)cc2)c2c(Cl)ccc(Cl)c21,20.7% (inactive)
12,COc1cccc(CN2C(=O)C(=O)c3cc(F)ccc32)c1,41.6% (active)
13,O=C1C(=O)N(Cc2ccccc2C(F)(F)F)c2ccc(OC(F)(F)F)cc21,56.5% (active)
14,O=C1C(=O)N(Cc2ccccc2Cl)c2ccc(F)cc21,39.9% (active)
15,COc1cccc(CN2C(=O)C(=O)c3cc(Cl)ccc32)c1,27.9% (inactive)
16,Cc1ccccc1CN1C(=O)C(=O)c2cccc(Cl)c21,32.6% (inactive)
17,O=C1C(=O)N(Cc2ccccc2Cl)c2c(Cl)ccc(Cl)c21,18.9% (inactive)
18,Cc1ccc2c(c1)C(=O)C(=O)N2Cc1ccc(Br)cc1,24.1% (inactive)
19,O=C1C(=O)N(Cc2ccc(OC(F)(F)F)cc2)c2ccc(F)cc21,58.4% (active)

row,SMILES,% ACh max response
1,COc1cccc(CN2C(=O)C(=O)c3cc(OC(F)(F)F)ccc32)c1,70.1% (active)
2,O=C1C(=O)N(Cc2ccccc2C(F)(F)F)c2ccc(F)cc21,36.1% (active)
3,COc1ccc(CN2C(=O)C(=O)c3cc(C)ccc32)cc1,21.2% (inactive)
4,O=C1C(=O)N(Cc2ccc(F)cc2F)c2ccccc21,40.4% (active)
5,O=C1C(=O)N(Cc2ccccc2C(F)(F)F)c2c(F)cccc21,30.9% (active)
6,O=C1C(=O)N(Cc2ccc(Br)cc2)c2c(Cl)cccc21,44.3% (active)
7,O=C1C(=O)N(Cc2ccc(C(F)(F)F)cc2)c2c(F)cccc21,71.1% (active)
8,O=C1C(=O)N(Cc2ccc(Br)cc2F)c2ccc(OC(F)(F)F)cc21,36.4% (inactive)
9,COc1cccc(CN2C(=O)C(=O)c3ccccc32)c1,28% (inactive)
10,O=C1C(=O)N(Cc2ccc(Br)cc2F)c2ccc(F)cc21,64% (active)
11,COc1cccc(CN2C(=O)C(=O)c3cccc(Cl)c32)c1,38.7% (active)
12,Cc1ccc2c(c1)C(=O)C(=O)N2Cc1ccc(C(F)(F)F)cc1,35.5% (inactive)
13,Cc1ccccc1CN1C(=O)C(=O)c2cc(F)ccc21,40.8% (active)
14,O=C1C(=O)N(Cc2ccc(OC(F)(F)F)cc2)c2ccc(OC(F)(F)F)cc21,58.9% (active)
15,Cc1ccccc1CN1C(=O)C(=O)c2c(Cl)ccc(Cl)c21,16.4% (inactive)
16,O=C1C(=O)N(Cc2ccc(C(F)(F)F)cc2)c2c(Cl)cccc21,70.8% (active)
17,COc1ccccc1-c1ccc(CN2C(=O)C(=O)c3ccccc32)cc1,58.1% (active)
18,COc1ccc(CCN2C(=O)C(=O)c3ccccc32)cc1,51.7% (active)
